DT40 TDP1 CPT: growth inhibition of DT40 Tdp1-/-;hTDP1 cells with camptothecin (screen for TDP1 inhibitors); chicken DT40 Tdp1-/-;hTDP1 cells + 20 nM CPT, ATP luminescence, 48 h; Potency, µM (doses to about 46.2 µM), inactives show top-dose activity change, negative = growth inhibition, actives largely listed as inhibitors; 12% of 420,000 active; AID 686979; also: potency is read from the fitted curve at half-maximal effect; nearly all actives have a fitted effect of over 55% in size
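Chicken DT40 Tdp1-/- cells complemented with human TDP1, 400 cells/well, exposed to compounds plus 20 nM camptothecin for at least 48 h at 37 C; viability read as ATP content by CellTiter-Glo luminescence.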
HT1080-NT tox: kills 2HG-producing HT-1080-NT fibrosarcoma cells | Potency, µM (doses to about 46.1 µM), without a hit: top-dose activity, negative = less viability, hits mostly cytotoxic | HT-1080-NT fibrosarcoma viability, CellTiter-Glo ATP luminescence, 48 h | 1.6% of 360,000 active;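 also: NT is the 2HG producing partner of a matched IDH1 knockdown line; potency is read from the fitted curve at half-maximal effect; 0% = DMSO-treated cells and -100% = media-only wells without cells; nearly all actives have a fitted effect of over 55% in size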
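Read-out is CellTiter-Glo luminescence after 10 minutes at room temperature, following 48 hours' compound treatment of HT-1080-NT cells (750 cells/well, RPMI, 5% FBS, 37 degrees C).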
TDP1 cell noCPT: qHTS for Inhibitors of human tyrosyl-DNA phosphodiesterase 1 (TDP1): qHTS in cells in absence of CPT | DT40 Tdp1-/- hTDP1 cells, no CPT, ATP luminescence, 48 h | Potency, µM (doses to about 46.2 µM), without a hit: at the highest dose activity change, negative = growth inhibition, most hits filed as inhibitors | 15% of 420,000 active; also: potency is read from the fitted curve at half-maximal effect; nearly all actives have a fitted effect of over 55% in size
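DT40 Tdp1-/-;hTDP1 cells, no CPT (DMSO vehicle only), 400 cells/well; compounds pin-transferred; ≥48 hr, 37 °C; CellTiter-Glo 30 min RT dark, luminescence read.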
HT1080 IDH1KD tx: kills HT-1080 cells with IDH1 knockdown | HT-1080 IDH1 knockdown viability, ATP luminescence, 48 h | Potency, µM (highest dose often 46.1 µM), for the others: top-dose activity, negative = toxicity, most hits filed as cytotoxic | 2% of 360,000 active | AID 686971;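 also: potency is read from the fitted curve at half-maximal effect; 0% = DMSO wells and -100% = cell-free medium wells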
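Viability of IDH1-knockdown HT-1080 fibrosarcoma cells was assessed by CellTiter-Glo after 48 h at 37 °C with titrated compound; concentration-effect curves were classified by fit quality and response size.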
IL1B secr inh: inhibitors of inflammasome signaling (IL-1 beta secretion). THP-1 LPS/ATP IL-1B secretion, AlphaLISA, 16 h; hits give low values. activity change, % at 57.5 µM. 4.7% of 360,000 active. AID 743279; in the data active = activity change below about -50%; inconclusive = mostly about -30% to -49%
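Secreted IL-1B measured by AlphaLISA bead assay after 16 h compound exposure of THP-1 cells; compounds (final up to 57.5 uM) added 1 h before LPS (250 ng/mL) and ATP (1.25 mM) stimulation; lower signal means less secretion.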
Active calls of the source: *; ? = inconclusive; . = not tested or not shown; [ ] = remark or other dose. This is a sample that favours compounds with a hit; in the whole collection about 19% have one here. Unless noted, calls follow the shape of the dose curve; as a rule, active = well fitted curve in the direction sought with a large enough effect; inconclusive = small, poorly fitted or top-dose-only effect, or another doubt; inactive = no such curve, though single readings can be large; an effect the other way counts as inactive or inconclusive. Unless noted, % is scaled to controls: 0 for no effect and ±100 for the full control effect.

SMILES	DT40 TDP1 CPT	HT1080-NT tox	TDP1 cell noCPT	HT1080 IDH1KD tx	IL1B secr inh
CCOC(=O)c1oc2ccccc2c1NC(=O)c1cccc(OC)c1OC	16.4µM*	?	18.4µM*	?	19.0
O=C(NCCCN1CCCC1=O)c1cc(-c2ccc3c(c2)OCO3)nc2ccccc12	16.4µM*	-1.7%	?	-22.1%	11.9
C/C(=N\Nc1ccc(S(N)(=O)=O)cc1[N+](=O)[O-])c1ccco1	-14.8%	-0.9%	?	-22.8%	-26.7
CCCCN1CC[C@H]2C=CC[C@@H](C(=O)Nc3ccccc3)[C@H]2C1=O	?	17.2%	-4.8%	-1.6%	29.6
Oc1ccc(C[C@H]2CN([C@@H](Cc3ccc(O)cc3)CN3CCC[C@@H]3CN3C(=S)NC[C@@H]3Cc3ccccc3)C(=S)N2CC2CCCCCC2)cc1	16.4µM*	11.6µM*	23.1µM*	16.4µM*	-51.2*
COCC1CCCN(Cc2ccc3c(c2)CN(C(=O)c2ccc(-n4cccn4)cc2)CCO3)C1 (centres undefined)	7.4%[9.04 µM]	.	-0.1%	.	.
COc1ccc(N2CCN(C(=O)CCNC(=O)Cn3ccc4ccccc4c3=O)CC2)cc1	-17.1%	-11.6%	-8.7%	5.4%	10.9
O=C(C1=NOC2(C1)C(=O)N(Cc1ccccc1)c1ccccc12)N1CCOCC1 (centres undefined)	-17.3%	2.9%	?	3.2%	0.0
CC(C)(C)NC[C@H](O)COc1ccccc1C1CCCC1	12.8µM*	.	10.1µM*	.	.
COc1ccc(OC)c(NC(=O)Nc2ccc(Cl)cc2)c1	-22.4%	-27.3%	-26.8%	-15.1%	-65.7*
O=C(Nc1ccc(N2CCCC2)cc1)c1cc(Cl)ccc1Cl	23.1µM*	?	23.1µM*	?	-2.8
CCCCOCCCNC(=O)C[C@@H]1C[C@@]2(C(=O)OCC)CCC=C2N(Cc2ccccc2)C1=O	?	12.7%	?	17.0%	-4.5
COc1cccc(/C=C/c2onc(C)c2S(=O)(=O)N2CCC(C(=O)N3CCC(C)CC3)CC2)c1	?	.	16.4µM*	.	.
CCCCNC(=O)COC(=O)c1c2c(nc3ccccc13)/C(=C/c1cccs1)CC2	23.1µM*	-21.8%	?	?	-26.6
CCOC(=O)N1CCN(Cc2nc3cc(NC(=O)CC)ccc3n2C(C)C)CC1	0.92µM*	.	0.731µM*	.	.
CC1CCCCC1NC(=O)c1cccc(S(=O)(=O)N2CCN(Cc3ccccc3)CC2)c1 (centres undefined)	16.4µM*	-2.4%	20.6µM*	-11.6%	2.6
CCOC(=O)N1CCN(Cc2nc3c(c(=O)n(C)c(=O)n3C)n2Cc2cccc3ccccc23)CC1	23.1µM*	-9.6%	?	-1.5%	-4.2
OCC1OC(n2cnc3c(N4CCCCC4)ncnc32)C(O)C1O (centres undefined)	-16.8%	-3.0%	-8.6%	-4.2%	0.0
O=C(NCCc1ccc(Cl)cc1)C1CCN(C(=O)N2CCOc3ccccc32)CC1	25.9µM*	-2.1%	23.1µM*	-0.1%	-27.2
Fc1ccccc1COc1ccc(C(=S)N2CCCC2)cc1	?	-1.0%	?	-4.6%	-1.1
O=C(CCC1N=C2c3ccccc3N=C(SCc3cccc(F)c3)N2C1=O)NCc1ccc(F)cc1 (centres undefined)	?	.	18.4µM*	.	.
CCn1c(=O)c2c3c(sc2n2c(SCc4ccc(F)cc4)nnc12)CCCC3	?	1.4%	-26.6%	14.3%	6.9
COc1cc(C2CC(=O)N(c3ccc(C)cc3)C(=O)C2)cc(OC)c1OC	1.84µM*	3.26µM*	1.84µM*	?	36.4
O=C1N=C(N2CCN(c3ccccc3)CC2)SC1Cc1ccccc1 (centres undefined)	?	-0.7%	?	-3.9%	4.4
COc1c(O)cc2c(c1O)[C@@H]1OC(CO)C(O)C(O)[C@H]1OC2=O (some centres undefined)	0.4%	1.6%	-9.5%	2.2%	5.6
C=CCNC(=S)N/N=C/c1ccc(C)c([N+](=O)[O-])c1	14.6µM*	-1.7%	6.51µM*	-3.0%	?
Clc1ccc2c(ccc[n+]2CCc2ccccc2)c1	-29.7%	.	?	.	.
CC(=O)NNC(=S)NC(=O)C(c1ccccc1)c1ccccc1	8.2µM*	?	16.4µM*	?	99.8
CCC/C(C#Cc1cc(OC)cc(OC)c1)=C1/c2ccccc2C(=O)N1c1ccccc1	25.9µM*	14.7%	?	-2.6%	0.0

From PubChem BioAssay
